Source: the supplement of paper PMC10338343
± gives the standard deviation.

These sequences were tested on MILI (PIWIL2) piRISC loaded with L1MC piRNA (26 nt) (assay: pre-steady-state target cleavage rate (min^-1); guide: L1MC piRNA 5'p-UAACUAAAUACUAUGCAAGCUGUAGG; MIWI and MILI are mouse PIWI proteins and EfPiwi is from a freshwater sponge; tags in brackets are library labels; higher = faster piRNA-guided slicing of the target). Conditions: auxiliary factor: 500 nM mouse GTSF1.
How it was run: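 The pre-steady-state cleavage rate was calculated from a burst-and-steady-state fit. Data came from Cleave-'n-Seq, in which […] transcribed, DNA-blocked target RNA library was mixed with 1 nM active affinity-purified piRISC carrying one synthetic guide, with or without 500 nM GTSF1 partner protein, in HEPES–potassium acetate buffer at 33 °C for 0–8 or 0–960 min. Uncleaved targets were sequenced and normalised to depth and to weakly complementary targets, three trials were pooled, and k3 was capped at 0.0001 min^-1.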
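Note: 1 nM active piRISC with 0.1 nM target library at 33 °C single turnover.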

UCCUGGAUGACGAUGCAUAGUAUUUACAAA and UCCUGGAUGUCCUUGCAUUGUAUUUAGAUA are within error of each other in “pre-steady-state target cleavage rate” value: 0.0245 ± 0.011 for the first, 0.0401 ± 0.011 for the second.

First: UCCUGCUACAGGAUGCAUAGUAUUUACAAA
Second: UCCUCCUACAGCUACCAUAGUAUUUAGUAA
The “pre-steady-state target cleavage rate” value of the first is lower: 0.0053 ± 0.0037 for the first, 0.141 ± 0.023 for the second.

First: UCCUGGAUCAGCUUGCUUAGUAUUUUCAAA
Second: UCCUGGAACAGCUUCGUUAGUAUUUAGUAA
The “pre-steady-state target cleavage rate” value of the first is lower: 0.0126 ± 0.0057 for the first, 0.115 ± 0.017 for the second.

Compared with UCCUGGAACAGCUUGCAUAGAAUUAAGUUA, UCCUGGAACAGGAUGCAUAGUAUUUUCAAA is lower in “pre-steady-state target cleavage rate” value: 0.051 ± 0.014 for the first, 0.0202 ± 0.0076 for the second.

Going from UCCUGCUACAGCUUGCAUAGUAAAUACAAA to UCCUGGAACAGCAACCAUAGUAUUUAGUAA, the “pre-steady-state target cleavage rate” value rises from 0.0117 ± 0.006 to 0.143 ± 0.019.

With UCCUGCUACAGCUUCGAUAGUAUUUAGAAA the “pre-steady-state target cleavage rate” value was 0.0541 ± 0.017.

Same assay, conditions: auxiliary factor: none (no GTSF1)

First: UCCUGGAUGUCGUUCCAAAGUAUUUAGUUA
Second: UCCUGGAUGUCGUUGCAUACAAUUUAGUUA
The “pre-steady-state target cleavage rate” value of the first is lower: under 0.0001 for the first, 0.00319 ± 0.0024 for the second.

UCCUGGAUGUCGAUGAUAGUAUUUAGUUA and UCCUGGAUGUCGAACGUAUGUAUUUAGUA cannot be ordered by “pre-steady-state target cleavage rate” value: under 0.0001 for the first, under 0.0001 for the second.

For UCCUGGAUGUCGAACGUUAGUAUUUAGUAA, the “pre-steady-state target cleavage rate” value was under 0.0001.
